# Sampled rows, rich in hits. Any-hit rate of the full collection: about 19%.
# DT40 TDP1 CPT – qHTS for Inhibitors of human tyrosyl-DNA phosphodiesterase 1 (TDP1): qHTS in cells in presence of CPT | 420,000 compounds, 12% hits | Potency, µM (titrated, usually from 46.2 µM), usual class: inhibitors | chicken DT40 Tdp1-/-;hTDP1 cells + 20 nM CPT, ATP luminescence, 48 h | AID 686979, 2013; further: nearly all actives have a fitted effect of over 55% in size
#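 Chicken DT40 Tdp1-/- cells stably complemented with human TDP1 were seeded at 400 cells/well in medium containing 20 nM camptothecin, exposed to pin-transferred compounds, and grown at 37 °C for at least 48 hr. Viability was read as ATP luminescence.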
# HT1080-NT tox – qHTS for induction of synthetic lethality in tumor cells producing 2HG: qHTS for the HT-1080-NT fibrosarcoma cell line; Potency, µM (top dose mostly 46.1 µM), hits mostly cytotoxic; HT-1080-NT fibrosarcoma viability, CellTiter-Glo ATP luminescence, 48 h; 360,000 compounds, 1.6% hits;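 further: NT is the 2HG producing partner of a matched IDH1 knockdown line; nearly all actives have a fitted effect of over 55% in size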
#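 Fibrosarcoma NT cells, 750 per well in 5% FBS RPMI, were exposed to compound for 48 hours. Viability: CellTiter-Glo luminescence.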
# TDP1 cell noCPT – qHTS for Inhibitors of human tyrosyl-DNA phosphodiesterase 1 (TDP1): qHTS in cells in absence of CPT; DT40 Tdp1-/- hTDP1 cells, no CPT, ATP luminescence, 48 h; Potency, µM (top dose mostly 46.2 µM), actives largely listed as inhibitors; 420,000 compounds, 15% hits; AID 686978, 2013; further: nearly all actives have a fitted effect of over 55% in size
#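 No-CPT arm: Tdp1-/-;hTDP1 DT40 cells (400/well) plus compounds, incubated ≥48 hr at 37 °C. Readout CellTiter-Glo luminescence.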
# HT1080 IDH1KD tx – qHTS for induction of synthetic lethality in tumor cells producing 2HG: qHTS for the HT-1080-IDH1KD cell line; HT-1080 IDH1 knockdown viability, ATP luminescence, 48 h; Potency, µM (highest dose often 46.1 µM), actives largely listed as cytotoxic; AID 686971, 2013; 360,000 compounds, 2% hits
#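 Assay cells: HT-1080 with IDH1 knockdown, 750 per well, RPMI/5% FBS. Exposure: 48 h at 37 °C following 2 h pre-incubation. Read: CellTiter-Glo luminescence; fitted concentration-response, curve class assigned.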
# IL-1B inflam inh – qHTS for Inhibitors of Inflammasome Signaling: IL-1-beta AlphaLISA Primary Screen; THP-1 LPS/ATP IL-1B secretion, AlphaLISA, 16 h; stronger effect = lower value; activity change, % at 57.5 µM; 360,000 compounds, 4.7% hits; AID 743279, 2014; in the data active means activity change below about -50%; inconclusive means mostly about -30% to -49%
#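 THP-1 cells pretreated 1 hr with compounds (up to 57.5 uM final), then stimulated with LPS (250 ng/mL final) plus ATP (1.25 mM final); secreted IL-1B measured by AlphaLISA after 16 hr, decreased signal indicating inhibition.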
# Hits are given with their value; – = inactive; ? = inconclusive; · = no result given; [ ] = another dose, or the depositor's remark. Unless noted, the call rests on the fitted dose curve; in most records, active means well fitted curve in the direction sought with a large enough effect; inconclusive means small, poorly fitted or top-dose-only effect, or another doubt; inactive means no such curve, though single readings can be large; an effect the other way counts as inactive or inconclusive.
SMILES,DT40 TDP1 CPT,HT1080-NT tox,TDP1 cell noCPT,HT1080 IDH1KD tx,IL-1B inflam inh
COc1ccc(CCNC(=O)c2ccccc2OCc2c(C)noc2C)cc1,?,–,?,–,–
CCS(=O)(=O)c1ccc(O)c(NC(=O)Nc2cccc3ccccc23)c1,–,–,–,–,–
O=[N+]([O-])CC(c1ccc(F)cc1)c1c[nH]c2ccccc12 (centres undefined),7.3µM,?,6.5µM,?,–
O=C(N/N=C/c1cc(Br)cc(Br)c1O)c1cccc(N2CCCC2=O)c1,5.2µM,–,1.5µM,–,–
CC(C)[C@@H](NC(=O)OC(C)(C)C)c1cc(C(=O)c2c(-c3ccccc3)[nH]c3ccccc23)c(N)s1,18.4µM,?,18.4µM,?,?
COc1cc2ncnc(N[C@H](C)c3ccccc3)c2cc1OC,18µM,–,23µM,–,–
CCNc1ncc2ncc(=O)n(Cc3ccc(F)cc3)c2n1,18µM,·,?,·,·
COc1ccc2oc(C(=O)Nc3nc4ccccc4[nH]3)c(C)c2c1,20.6µM,–,10.3µM,–,–
COc1ccc(Br)c(C(=O)Nc2cc3c(cc2N2CCCC2)n(C)c(=O)c(=O)n3C)c1,16µM,·,21µM,·,·
CC(O)(c1ccc(F)c(F)c1)c1nc(-c2cccc(C(F)(F)F)c2)cs1 (centres undefined),18µM,?,?,?,–
COc1cccc(NC(=S)NC(Cc2ccccc2)c2ccccc2)c1 (centres undefined),?,–,16µM,–,–
O=C(CSCC(=O)N1CCN(c2ccccc2)CC1)Nc1nc(-c2ccc(Cl)s2)cs1,?,–,?,–,–
C[C@H](CO)N1C[C@H](C)[C@@H](CN(C)Cc2ccc(-c3ccccc3)cc2)Oc2ncc(C#C[C@@H](C)O)cc2C1=O,?,–,?,–,–
Nc1nnc(Cc2cccc(Br)c2)s1,–,–,–,–,–
COC(=O)C(CC(C)C)NC(=O)/C=C/c1ccc(Cl)cc1 (centres undefined),–,–,–,–,–
COc1ccccc1CCn1c(=O)c(-c2cccs2)nc2cncnc21,–,·,–,·,·
CCOc1ccc(-c2cc(C(=O)N/N=C(\C)c3cccnc3)c3ccccc3n2)c(OCC)c1,15µM,–,?,?,–
CCOc1ccc(NC(=O)N(Cc2c[nH]c3ccccc23)C2CCCCCC2)cc1,9.2µM,·,?,·,·
Cc1[nH]c2ccccc2c1C(=O)CSc1nc2ncc(Cl)cc2[nH]1,13µM,–,?,?,–
COc1ccc(C(=O)NCCc2nnc3ccc(SCC(=O)Nc4ccccc4)nn23)cc1,–,–,?,–,–
CCN(CC)c1ccc(NC(=O)C2=CCN(S(=O)(=O)c3ccc(F)cc3)CC2)c(C)c1,18.4µM,–,18.4µM,–,–
O=C(NCC(=O)N1CCCC1)c1ccc(Br)cc1,–,–,–,–,–
COc1ccc(-c2sc(Nc3ccc(F)c(F)c3F)nc2CCC(=O)NN)cc1,?,?,?,–,?
CC(C)C[C@H](NC(=O)[C@H](Cc1ccccc1)NC(=O)c1cnccn1)B(O)O,0.0042µM,·,0.0075µM,·,·
COc1ccc2c(c1)c(C(O)CN1CCC(Cc3ccccc3)CC1)c(C)n2C (centres undefined),?,–,?,–,-89.6
SMILES,DT40 TDP1 CPT,HT1080-NT tox,TDP1 cell noCPT,HT1080 IDH1KD tx,IL-1B inflam inh
C=Cc1ccc(Cn2nc(-c3ccc(C)c(S(=O)(=O)N(CC)CC)c3)ccc2=O)cc1,16µM,·,?,·,·
O=C(NCc1cccnc1)c1ccc(COc2ccccc2Cl)o1,?,?,13µM,–,–
CCC(C)(C)NC(=O)C(c1ccc(OC)cc1)N(C(=O)CCC(=O)Nc1cc(C)on1)c1ccc2c(c1)OCCO2 (centres undefined),?,?,?,–,–
CSc1ccccc1NC(=O)Nc1cccc2ccccc12,–,–,–,–,–
O=S(=O)(Nc1ccc(-c2csc(-c3ccccc3)n2)cc1)c1ccccc1,–,?,18µM,?,-102
NCc1csc(Nc2ccc(C(=O)c3ccccc3)cc2)n1,0.92µM,?,1.03µM,?,–
O=C(Nc1ccccc1Oc1ccccc1)[C@@H]1O[C@H](CO)[C@H](O)[C@H](O)[C@H]1O,–,–,–,–,–
O=C(O)/C=C\C(=O)NNC(=O)c1cc(-c2ccccc2)n[nH]1,–,–,–,–,–
COc1cc(C(=O)O)c2c(c1C)OC(=O)c1c(C)cc(O)c(C=O)c1O2,–,–,–,–,–
Oc1cccc(/C=N/N2CCN(C3c4ccccc4-c4ccccc43)CC2)c1,?,?,?,23µM,-57
O=C(O)c1ccc2nc(-c3ccccc3)c(-c3ccccc3)nc2c1,–,–,–,–,–
Cc1ccccc1-c1nc(NC(C)C)nc2ccsc12,?,–,?,–,–
COc1ccc(S(=O)(=O)Nc2ccc(S(=O)(=O)N3CCCCC3)cc2)cc1C,–,–,–,–,–
CN(C)C(CNC(=O)c1ccc2nccnc2c1)c1ccco1 (centres undefined),–,–,–,–,–
COc1cc(C(=O)OC(C)C(=O)NC2CCCCC2C)c([N+](=O)[O-])cc1OC (centres undefined),?,–,?,–,–
COCCCNC(=O)c1cc2c(=O)n3cccc(C)c3nc2n(C(C)C)c1=N,–,–,?,–,-69
Cc1ccc(SC(c2ccccc2)C(Cn2cncn2)C(=O)c2ccccc2)cc1 (centres undefined),?,–,?,–,–
COc1ncc2nc(-c3cn(C)c4ccccc34)c(=O)n(C[C@H]3CCCO3)c2n1,–,·,–,·,·
C/C(=N\Nc1nc(C(=O)O)cs1)c1ccccc1,–,–,–,–,–
Cc1ccc(CNc2ncnc3cc(Cl)ccc23)o1,10µM,–,13µM,–,–
O=S(=O)(NCCc1nnc2ccc(SCc3ccccc3Cl)nn12)c1ccccc1,16.4µM,·,23.1µM,·,·
CS(=O)(=O)c1ccccc1NC(=O)COc1ccccc1C(=O)Nc1ccccc1,11.2µM,–,11.2µM,–,·
COCCCNC(=O)c1ccc2c(c1)N(Cc1ccccc1F)C(=O)c1ccccc1S2=O (centres undefined),–,·,–,·,·
CCOc1ccc(CNC(=O)c2ccc3c(c2)c(C)c(C)n3Cc2ccccc2)cc1OC,12µM,·,15µM,·,·
COc1cccc(CN(C)CC(=O)Nc2ccccc2N2CCOCC2)c1OC,?,–,?,–,–

# Source: PubChem BioAssay (National Center for Advancing Translational Sciences (NCATS))
